Source: ChEMBL document CHEMBL3988442, “University of Dundee, Small-Polar-MMV Screening Library” (2021)

Each compound was assayed against T1, Tyrosyl-tRNA synthetase, putative (Trypanosoma cruzi (strain CL Brener)) (UniProt Q4DSP6) (assay: Trypanosoma cruzi tyrosyl tRNA synthetase (TcYRS) SOP). Conditions: 30 µM.
T1 sequence (whole entry): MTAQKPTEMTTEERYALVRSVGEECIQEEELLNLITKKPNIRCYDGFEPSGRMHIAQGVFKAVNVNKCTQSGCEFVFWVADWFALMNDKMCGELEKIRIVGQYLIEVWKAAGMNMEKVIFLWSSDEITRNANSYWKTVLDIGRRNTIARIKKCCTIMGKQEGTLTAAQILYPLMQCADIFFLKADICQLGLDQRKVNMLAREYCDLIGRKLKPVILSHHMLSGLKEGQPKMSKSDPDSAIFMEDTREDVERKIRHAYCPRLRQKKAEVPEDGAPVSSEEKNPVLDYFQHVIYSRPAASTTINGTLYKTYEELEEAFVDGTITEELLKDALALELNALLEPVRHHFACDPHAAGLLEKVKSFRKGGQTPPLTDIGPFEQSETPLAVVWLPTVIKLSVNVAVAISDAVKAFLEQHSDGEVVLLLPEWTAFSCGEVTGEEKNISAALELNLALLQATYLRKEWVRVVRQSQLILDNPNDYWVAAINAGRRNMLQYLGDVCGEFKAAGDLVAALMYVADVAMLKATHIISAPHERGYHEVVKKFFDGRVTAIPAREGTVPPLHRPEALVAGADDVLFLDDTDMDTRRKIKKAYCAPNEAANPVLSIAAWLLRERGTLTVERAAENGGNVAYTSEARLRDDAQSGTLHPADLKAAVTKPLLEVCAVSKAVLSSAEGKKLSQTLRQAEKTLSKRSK
Assay type: functional
Parameters: scale not given: direction of the effect not stated beside the values

SMILES	Percent Effect
CCC1CN(c2nnc(C)c(C)c2C#N)CCO1 (stereo not given)	21.9%
COC(=O)c1ccccc1NC(=O)c1nc2ccccc2n(C)c1=O	16.7%
CCn1cnnc1C1CCN(C(=O)c2ccc(C(=O)OC)s2)CC1	12.2%
COc1ccc(NC(=O)CNc2cccc3c2CCCC3)c(OC)c1	-11.1%
Cc1ccc(N2CCCC(NCc3cccc4c3OCCO4)C2)nn1 (stereo not given)	18.5%
Cc1nc(CN2C(=O)C[C@@H]3[C@@H]2CCN3C(=O)C2CCOCC2)cs1	-3.7%
Cc1cnn(CC2CCCCN2CCC(=O)Nc2cc(C)on2)c1 (stereo not given)	12.7%
COCC(=O)N1CCC2(CC1)COCCN2CCN(C)C	-5%
CCc1n[nH]c(C2CN(Cc3nccn3CC)CCO2)n1 (stereo not given)	25.9%
CCOc1cccc(NS(=O)(=O)c2cc(C)c(C(=O)O)s2)c1	-3.7%
CCCNC(=O)c1sc(Nc2ccc(Cl)cn2)nc1C	7.69%
CC(C)c1ncc2c(n1)CN(Cc1nc(Cc3ccccc3)no1)CC2	23.2%
CS(=O)(=O)NC1CCN(C(=O)NCCNc2ccccn2)CC1	1.22%
OCC1CCCN1c1cc(NCc2ccc(Cl)s2)ncn1 (stereo not given)	15.2%
COc1cc(CCC(=O)NC2CC2)ccc1OCC(F)(F)F	16.1%
CCS(=O)(=O)c1ccc(N2CCC(NC(C)=O)CC2)cc1	8.64%
CC(=O)c1cn(CCC(=O)N[C@H](C(=O)O)C(C)C)c2ccccc12	15.4%
CCS(=O)(=O)c1ccc(N2CCC(NC(=O)c3cnn(C)c3)CC2)cc1	13.6%
Cc1nc[nH]c1-c1nc2cc(S(=O)(=O)N3CCCC3)ccc2n1C	17.5%
CCN(CCn1cccn1)Cc1nc(-c2ccccc2F)oc1C	0%

SMILES	Percent Effect
CN(Cc1ccncc1)C(=O)Nc1cnn(CC2CCCO2)c1 (stereo not given)	2.44%
Cc1cccc(-c2ccc(C(=O)NCC3CCOC3)c(=O)[nH]2)c1 (stereo not given)	11.1%
COc1ccc(C2CCCN2C(=O)NCCNc2ncccn2)cc1 (stereo not given)	12.5%
Cc1cc(C)c2nc(CN3CC[C@@H](O)C3)cc(O)c2c1	19.5%
CCOc1cccc(CNC(=O)NCC(O)c2cccc(F)c2)c1 (stereo not given)	23.5%
CN(C)C1CCN(C(=O)NCc2ccc(Cn3cncn3)cc2)CC1	17.1%
Cc1nn(C)c(C)c1C1CCCN1C(=O)CCCn1cccn1 (stereo not given)	-6.17%
O=C(NC1CCS(=O)(=O)C1)c1sccc1-c1ccc(F)cc1 (stereo not given)	6.17%
O=C(NCCn1ccnc1)c1cccc(F)c1	13.6%
CCC(=O)N1Cc2nccn2CC(CN(C)Cc2cccnc2)C1 (stereo not given)	8.97%
Cc1nc(N2CCN(C(=O)c3ccc(O)cc3)CC2)c2cnn(C)c2n1	-6.17%
CCOC(=O)C1CCN(C(=O)Cn2ccc3cc(Br)ccc32)CC1	10.3%
Cc1cccc(CN2C[C@@H]3CN(C(=O)c4ccsc4)C[C@@H]3C2=O)c1	8.64%
CN(C)S(=O)(=O)c1ccc(OCCNCCn2cccn2)cc1	-12.7%
CN(C)S(=O)(=O)N1CCC2(CCCN(Cc3ccc(F)cc3)C2=O)C1 (stereo not given)	-1.24%
CCOc1nnc(CN(C)C2CCCN(c3cccnn3)C2)s1 (stereo not given)	18.2%
Cc1cc(-c2nnn(CCC(N)=O)n2)ccc1F	13.6%
Cn1cc(C(=O)CC2CCCN2C(=O)c2cncc3ccccc23)cn1 (stereo not given)	12.7%
Cc1ccccc1CSCCn1nc2ccccn2c1=O	18.8%
Cn1ccnc1-c1cccc(NC(=O)NCCCO)c1	7.69%
